In PubChem BioAssay (NCI) one finds growth data, which are given here for 36 compounds.

The panel holds about 83,000 compounds, 20% with a hit somewhere; the sample as a whole holds those more often.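 Method: cells in 96-well plates; compound added at one concentration; 48 h incubation; percent growth measured; values under 10 scored active.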 The source made the active and inactive calls.

One experiment has as its system CAKI-1 renal. The experiment in a line: NCI-60 one-dose screen, 48 h (100 = growth as untreated, 0 = no growth, -100 = all killed). The settings on record: 10 µM unless noted.
On to `CCc1cc2c(cc1Cl)nc1c(=O)[nH]c(=O)nc-1n2CCOCC(C)C`, for which the growth is 67.7% (inactive).

Take `COc1cc(C(=O)c2cc(C(C)=O)c3cccc(C)n23)cc(OC)c1OC`: the growth was 33.5% (inactive). Consider `Nc1ncc(-c2ccc3ncnc(NCc4ccccc4)c3c2)cn1`, for which the growth was 17.4% (inactive). Take `COc1ccc2c(c1)c(-c1nn3cc(-c4ccncc4)nc3s1)cn2C`: the growth is 50.6% (inactive).

A further experiment relates to A498 renal. The description is as above. As to conditions: 10 µM unless noted.
For `C#C[C@]1(O)CC[C@H]2[C@@H]3CC=C4c5sc(N(C)c6ccccc6)nc5CC[C@]4(C)[C@H]3CC[C@@]21C`, the growth was 88.4% (inactive). The same measure, in the same setting: next, `CC(=O)c1c([Si](C)(C)C)c2cc(C#N)ccn2c1C(=O)c1ccc(Br)cc1`: 78.9% (inactive); `O=C(CSc1nc2ccccc2c(=O)n1-c1ccc(Cl)c(Cl)c1)Nc1ccc(S(=O)(=O)Nc2ccc(Cl)nn2)cc1`: 103% (inactive).

In the case of `C#CCN(C)CCCOc1ccc(NCc2ccc(/C=C/C(=O)NO)cc2)cc1Cl`, the growth was -72.2% (active). Still for that read-out and setting: to `O=C(NNc1nc2cc(F)cc(F)c2n2cccc12)c1cccnn1` belongs 4.83% (active); to `COc1ccc(/C(=N\NC(N)=S)c2ccc(Cl)cc2)cc1OC`, -4.86% (active); to `COc1ccc(-c2c(C(N)=O)c(N)n(Cc3nc4ccccc4[nH]3)c(=O)c2C#N)c(OC)c1`, 102% (inactive). In the case of `Cc1cc(Br)ccc1-n1cc(C#N)c(N)c1C(=O)c1ccc(Br)cc1`, the growth is 114% (inactive).

With `CN1CCN(Cc2ccc(NC(=O)c3cncc(C#Cc4cnc(N)nc4)c3)cc2C(F)(F)F)CC1`, the growth is -17.2% (active). Consider `CCOC(=O)c1c(NC(=O)c2ccc(C(F)(F)F)cc2)sc2c3c(ccc12)OCN(C)C3`, for which the growth is 89.1% (inactive). The same measure, in the same setting: to `O=C1CSC(c2cn(-c3ccccc3)nc2-c2ccc(Cl)cc2)N1c1ccccc1` (stereo unspecified) belongs 125% (inactive); to `COc1ccc(-c2c3c(cn2Cc2cccc(OC)c2)-c2oncc2CCC3)cc1`, 96.8% (inactive).

As for `C#C[C@]1(O)CC[C@H]2[C@@H]3CC=C4c5sc(Nc6ccc(C)cn6)nc5CC[C@]4(C)[C@H]3CC[C@@]21C`, the growth was -26.5% (active).

`CCCCCCOC(=O)c1cc(-c2ccc(F)cc2)nc2ccccc12`: the growth is 76.4% (inactive). For `CN1CCN(c2ccc(Nc3nc(NCCNS(=O)(=O)c4ccccc4)c4sccc4n3)cc2)CC1`, the growth is 101% (inactive).

For the compound `CN1CCN(Cc2ccc(NC(=O)c3cncc(C#Cc4cnc5ccc(O[C@@H]6CCOC6)nn45)c3)cc2C(F)(F)F)CC1`, the growth was -94.7% (active). Turning to `CC(C)(C)Nc1nc2c(OCCc3ccccc3)cccn2c1-c1ccc([N+](=O)[O-])cc1`, the growth is 97.7% (inactive). As to `N#Cc1c(-c2cccs2)cc(-c2cnccn2)nc1SCC(=O)N/N=C/c1ccc(Cl)cc1`, the growth is 87.1% (inactive). On the same count and under the same terms, to `CN(C)CCCOc1ccc(C(=C(c2ccccc2)C2CCCC2)c2ccc(OCCCN(C)C)cc2)cc1` belongs -82.4% (active); to `N#Cc1nc(-c2ccc(Cl)cc2)oc1N1CCC(S(=O)(=O)N2CCOCC2)CC1`, 102% (inactive); to `CC(=O)C1=C(C)NC(NNc2ccccc2)=NC1c1ccc([N+](=O)[O-])cc1` (stereo unspecified), 91.9% (inactive). Same read-out and setting: next, `COC(=O)c1ccc(NC2=C(Cl)C(=O)C(C)=C(C)C2=O)cc1`: 58.6% (inactive); `C=C(C=O)[C@@H]1CC[C@]2(C(=O)O)CC[C@]3(C)C(CC[C@@H]4[C@@](C)(CCC#N)[C@H](C(=C)C=O)CC[C@]43C)[C@@H]12` (stereo partly specified): 96.9% (inactive); `CCOC(=O)C1=C(C)NC(C)=C(C(=O)OC(C)C)C1c1cccc(C#N)c1` (stereo unspecified): 83.9% (inactive). Same read-out and setting: next, `CC1(C)CC[C@]23CC[C@]4(C)[C@H](CC[C@@H]5[C@@]6(C)CC[C@H](NCO)C(C)(C)[C@@H]6CC[C@]54C)[C@H]2[C@H]1OC3`: 106% (inactive). Consider `COc1ccc(C(=NNS(=O)(=O)c2ccc(C)cc2)c2ccccc2)cc1OC`, for which the growth is 98.3% (inactive). Still for that read-out and setting: to `COc1cccc2c1C=CC1(O2)Oc2cccc(OC)c2C=C1C` (stereo unspecified) belongs 5.37% (active); to `Cc1csc(/N=C(N)/N=C(\N)c2cccnc2)n1`, 59.6% (inactive). On the same count and under the same terms, next, `Cc1ccc(/C=N/Nc2nc(Nc3ccccc3)nc(Nc3ccc(S(N)(=O)=O)cc3)n2)cc1`: 54.7% (inactive); `CCCC[n+]1ccc(SCC(=O)n2ccc3ccccc32)c2ccccc21`: 111% (inactive).

Regarding `O=[N+]([O-])c1ccc(NC(=S)NNC(=S)Nc2ccc(Br)cc2)cc1`, the growth was 82.5% (inactive). Same read-out and setting: to `CCOP(=O)(OCC)OC[C@]12CCC(C)(C)CC1C1=CC[C@@H]3[C@@]4(C)CCCNC(C)(C)[C@@H]4CC[C@@]3(C)[C@]1(C)CC2` (stereo partly specified) belongs 85.2% (inactive).
